From PubChem BioAssay (Tox21)
Inconclusive results are not listed. Activity calls are given as the source filed them. Calls come from the whole dose curve; as a rule, active = well fitted cell-killing curve with a large enough effect in the repeat runs; inconclusive = weak or mixed curves, or effect the other way; inactive = flat fitted curve, though single readings scatter.

Test: qHTS assay to identify small molecule antagonists of the estrogen related receptor signaling pathway with the pleiotropic PPARgamma coactivator (PGC) cell viability counter screen (AID 1224822;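 note: viability read after 17.5 h compound exposure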)
Details: ERR/PGC reporter cell line viability counter screen; series mostly up to 46.1 µM
Excerpt: National Center for Advancing Translational Sciences [NCATS]
NIH Chemical Genomics Center [NCGC]
U.S. Environmental Protection Agency [EPA]
National Institutes of Environmental Health Sciences [NIEHS]
National Toxicology Program [NTP]
U.S. Food and Drug Administration [FDA]
Estrogen related receptors (ERRs), the first orphan nuclear receptors discovered, play an important role in the control of cellular energy metabolism. ERRs are required for high-energy production in response to the environmental challenges. The pleiotropic PPARgamma coactivator (PGC) is a major partner of ERR and a key regulator in energy homeostasis. Together they have been implicated in the etiology of metabolic disorders such as Type 2 diabetes and metabolic syndrome. ERR-alpha was also identified as an adverse marker for breast cancer progression; ERR-alpha-positive tumors have a poor prognosis. To screen and to identify environmental compounds that perturb the ERR and PGC/ERR signaling pathways could provide valuable information for potential therapeutic or preventive measures in the treatment of metabolic disease. To differentiate true PGC/ERR antagonists or agonist from cytotoxic substances, the assay is multiplexed with cell viability assay.
Tox21 Assay Protocol Summary:
The PGC/ERR cells were dispensed at 2,000 cells/5 ul/well in 1536-well white plates using a Multidrop dispenser. After the assay plates were incubated at a 37 C/5% CO2 incubator for 6 hours, 23 nL of compounds dissolved in DMSO, positive and negative controls or DMSO only was transferred to the assay plate by a pin tool. The plates were incubated at 37 C for 17.5 hours. 1 ul/well of CellTiter-Fluor reagent was added into the assay plates using a Flying Reagent Dispenser. After 30 min incubation at 37 C/5% CO2, the fluorescence intensity in the plates was measured using a ViewLux plate reader.

SMILES	outcome
CC(C)(C)C(=O)Oc1ccc(S(=O)(=O)Nc2ccccc2C(=O)NCC(=O)O)cc1	inactive
Nc1ccn([C@@H]2O[C@H](CO)[C@@H](O)[C@@H]2O)c(=O)n1	inactive
N[C@@H](CCC(=O)O)C(=O)O	inactive
CCCc1nn(C)c2c(=O)[nH]c(-c3cc(S(=O)(=O)N4CCN(C)CC4)ccc3OCC)nc12	inactive
CC[N+](CC)(CC)CCOc1cccc(OCC[N+](CC)(CC)CC)c1OCC[N+](CC)(CC)CC	inactive
CN(C)C(=O)Oc1cccc([N+](C)(C)C)c1	inactive
Cc1ccc(C(=O)Nc2ccc(S(=O)(=O)O)c3cc(S(=O)(=O)O)cc(S(=O)(=O)O)c23)cc1NC(=O)c1cccc(NC(=O)Nc2cccc(C(=O)Nc3cc(C(=O)Nc4ccc(S(=O)(=O)O)c5cc(S(=O)(=O)O)cc(S(=O)(=O)O)c45)ccc3C)c2)c1	inactive
CN1CC(=O)N/C1=N/C(=O)Nc1cccc(Cl)c1	inactive
NCCCC(N)(C(=O)O)C(F)F (stereo not given)	inactive
CNCC(O)c1ccc(O)c(O)c1 (stereo not given)	inactive
CC(C)NNC(=O)c1ccncc1	inactive
C[N+](C)(C)CCCCCCCCCC[N+](C)(C)C	inactive
CN(C)C(=O)Oc1ccc[n+](C)c1	inactive
NO	inactive
CCOC(=O)c1cnc2c(cnn2CC)c1NN=C(C)C	inactive
